Measured values taken from PubChem BioAssay (EPA / NIEHS).
Results filed as inconclusive are left out. Some structures have more than one record in an assay (separate samples or runs), and their calls can disagree. Activity calls are given as the source filed them. Rule for the calls, unless noted: active = hit-call score of the fitted dose curve at least 0.9, where 1 is the maximum; inconclusive = response in the unintended direction; inactive = score below 0.9.

Tests used:
[1] = molecular target: Retinoic acid receptor RXR-alpha (Homo sapiens) (UniProt P19793); assay: OT_NURR1_NURR1RXRa_0480: Odyssey Thera (OT) 8-hour HEK293T Protein Complementation Assay for Nurr1/retinoid X receptor (RXR) (AID 2283385)
Procedure, shortened: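 Interaction of Nurr1 with RXRα read as reconstituted reporter fluorescence in a HEK293T fragment-complementation system, 8 h post-treatment; increase over DMSO baseline analysed.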

[2] = molecular target: Retinoic acid receptor RXR-alpha (Homo sapiens) (UniProt P19793); assay: OT_NURR1_NURR1RXRa_1440: Odyssey Thera (OT) 24-hour HEK293T Protein Complementation Assay for Nurr1/retinoid X receptor (RXR) (AID 2283386)
Procedure, shortened: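 Gain in fluorescence, fitted relative to DMSO, reflects Nurr1–RXRα association in HEK293T cells after 24 h dosing. Bait and prey are each linked to a reporter-protein fragment that reassembles on interaction.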

[3] = molecular target: Peroxisome proliferator-activated receptor gamma (Homo sapiens) (UniProt P37231); assay: OT_PPARg_PPARgSRC1_0480: Odyssey Thera (OT) 8-hour Protein-Complementation Assay for Peroxisome Proliferator-activated Receptor Gamma / SRC-1 Co-activator (AID 2283387);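 note: nuclear to cytoplasmic split Venus YFP fluorescence ratio reporting PPARg SRC-1 interaction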
Procedure, shortened: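 Protein-fragment complementation of split Venus YFP reports PPARg/SRC-1 interaction in HEK293T (transfected 48 h before treatment), exposed 8 h. Readout: N/C fluorescence ratio at 488 nm from imaging, Draq5 for segmentation, positive fit relative to DMSO.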

[4] = molecular target: Peroxisome proliferator-activated receptor gamma (Homo sapiens) (UniProt P37231); assay: OT_PPARg_PPARgSRC1_1440: Odyssey Thera (OT) 24-hour Protein-Complementation Assay for Peroxisome Proliferator-activated Receptor Gamma/ SRC-1 Co-activator (AID 2283388);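 note: nuclear to cytoplasmic ratio of reconstituted Venus YFP fluorescence in fixed imaged cells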
Procedure, shortened: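 Transient HEK293T, YFP fragments 1-158/159-239 (mutant IFP1/IFP2) fused to PPARg/SRC-1; 24 h dosing; fix 4% formaldehyde, Draq5; Opera imaging 488/635 nm; N/C ratio, gain vs DMSO.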

[5] = CEETOX_H295R_OHPREG: CeeTox H295R High-throughput Steroidogenesis Assay for OH-Pregnenolone (OHPREG) (AID 2283434; active = hit-call score of the fitted dose curve at least 0.9, where 1 is the maximum; inactive = score below 0.9); details: actives raise or lower the signal
Procedure, shortened: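 Readout: HPLC-MS/MS of 17alpha-hydroxypregnenolone in medium after 48 h chemical exposure of H295R cells pretreated with forskolin. Values fitted bidirectionally relative to DMSO; chemicals reducing viability to 20–70% were retested after 10-fold dilution.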

[6] = CEETOX_H295R_OHPROG: CeeTox H295R High-throughput Steroidogenesis Assay for OH-Progesterone (OHPROG) (AID 2283435; active = hit-call score of the fitted dose curve at least 0.9, where 1 is the maximum; inactive = score below 0.9;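 for AC50: 17alpha-hydroxyprogesterone secreted into medium measured by HPLC-MS/MS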); details: actives raise or lower the signal
Procedure, shortened: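 Medium steroid levels read by LC-MS/MS after 48 h chemical treatment (0.1% DMSO) of human adrenal H295R cells that had been forskolin-primed (10 uM, 48 h). Gain or loss fitted against DMSO; MTT cytotoxicity checked per well.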

[7] = CEETOX_H295R_ANDR: CeeTox H295R High-throughput Steroidogenesis Assay for Androstenedione (ANDR) (AID 2283436; active = hit-call score of the fitted dose curve at least 0.9, where 1 is the maximum; inactive = score below 0.9;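 note: human H295R adrenal cells exposed for 48 h with androstenedione measured in medium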); details: actives raise or lower the signal
Procedure, shortened: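 Steroidogenesis in H295R adrenal cells after 48 h dosing; androstenedione quantified by LC-MS/MS, with DMSO as negative control and baseline for bidirectional curve fitting.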

[8] = CEETOX_H295R_PROG: CeeTox H295R High-throughput Steroidogenesis Assay for Progesterone (PROG) (AID 2283442; active = hit-call score of the fitted dose curve at least 0.9, where 1 is the maximum; inactive = score below 0.9;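 for AC50: human H295R adrenal cells primed with 10 µM forskolin before dosing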); details: actives raise or lower the signal
Procedure, shortened: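 Adrenal H295R line, forskolin-stimulated (10 uM, 48 h) before dosing. 48 h exposure, 0.1% DMSO vehicle. Secreted progesterone by reverse-phase HPLC with ESI+ MS/MS quantification; DMSO-normalised bidirectional curve fit.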

[9] = read-out: Cyclin Dependent Kinase Inhibitor 1A (CDKN1A), CDKN1A (gene 1026); assay: LTEA_HepaRG_CDKN1A: Life Technologies and Expression Analysis (LTEA) Assay for Cyclin Dependent Kinase Inhibitor 1A (CDKN1A) using HepaRG (AID 2283450; active = hit-call score of the fitted dose curve at least 0.9, where 1 is the maximum; inactive = score below 0.9); details: mRNA level, 48 h; actives raise or lower the signal
Procedure, shortened: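 Cryopreserved HepaRG cells were plated and cultured 48 h, then switched to serum-free induction medium. Chemicals (eight half-log concentrations, top 100 uM, 0.5% DMSO) were applied for 48 h. Lysates underwent qRT-PCR for CDKN1A with housekeeping normalization.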

[10] = read-out: catalase (CAT), CAT (gene 847); assay: LTEA_HepaRG_CAT: Life Technologies and Expression Analysis (LTEA) Assay for catalase (CAT) using HepaRG (AID 2283452; active = hit-call score of the fitted dose curve at least 0.9, where 1 is the maximum; inactive = score below 0.9); details: mRNA level, 48 h; actives raise or lower the signal
Procedure, shortened: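 Differentiated HepaRG cells in serum-free induction medium were dosed 48 h in duplicate, eight half-log concentrations from 100 uM in 0.5% DMSO. Transcript measured by TaqMan qRT-PCR, normalised to ACTB/GAPDH/POLR2A, fitted bidirectionally against DMSO.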

[11] = read-out: flavin-containing dimethylaniline monooxygenases 3 (FMO3), FMO3 (gene 2328); assay: LTEA_HepaRG_FMO3: Life Technologies and Expression Analysis (LTEA) Assay for flavin-containing dimethylaniline monooxygenases 3 (FMO3) using HepaRG (AID 2283453; active = hit-call score of the fitted dose curve at least 0.9, where 1 is the maximum; inactive = score below 0.9;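 for AC50: FMO3 transcript by TaqMan qRT-PCR normalized to ACTB GAPDH and POLR2A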); details: mRNA level, 48 h; actives raise or lower the signal
Procedure, shortened: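 FMO3 transcript quantified by TaqMan qRT-PCR against three housekeeping genes after 48 h chemical exposure of HepaRG cells. Eight-point half-log series, top 100 uM, 0.5% DMSO vehicle; phenobarbital 1mM induction control; up- or down-regulation fitted.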

[12] = read-out: Cytochrome P450 (CYP1A1), CYP1A1 (gene 1543); assay: LTEA_HepaRG_CYP1A1: Life Technologies and Expression Analysis (LTEA) Assay for Cytochrome P450 (CYP1A1) using HepaRG (AID 2283454; active = hit-call score of the fitted dose curve at least 0.9, where 1 is the maximum; inactive = score below 0.9); details: mRNA level, 48 h; actives raise or lower the signal
Procedure, shortened: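 Induction of CYP1A1 mRNA in a human hepatic cell line was measured 48 h after dosing, with 1 mM phenobarbital as induction positive control and 0.5% DMSO vehicle as baseline for bidirectional curve fitting.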

[13] = read-out: CFLAR gene, CFLAR (gene 8837); assay: LTEA_HepaRG_CFLAR: Life Technologies and Expression Analysis (LTEA) Assay for CFLAR gene using HepaRG (AID 2283455; active = hit-call score of the fitted dose curve at least 0.9, where 1 is the maximum; inactive = score below 0.9); details: mRNA level, 48 h; actives raise or lower the signal
Procedure, shortened: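 Gain- or loss-of-signal changes in CFLAR transcript were fitted bidirectionally relative to 0.5% DMSO. Cells (HepaRG, duplicate wells) were dosed for 48 h across eight half-log concentrations topping at 100 uM; quantitation by TaqMan qRT-PCR.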

[14] = read-out: Tumor necrosis factor receptor superfamily member 6 (Homo sapiens) (UniProt P25445); assay: LTEA_HepaRG_FAS: Life Technologies and Expression Analysis (LTEA) Assay for Fas cell surface death receptor (FAS) using HepaRG (AID 2283447; active = hit-call score of the fitted dose curve at least 0.9, where 1 is the maximum; inactive = score below 0.9); details: mRNA level, 48 h; actives raise or lower the signal
Procedure, shortened: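 Differentiated human HepaRG cells, pre-cultured 48 h, were exposed in duplicate for 48 h to 8-point half-log concentrations (top 100 uM, 0.5% DMSO) in serum-free induction medium; FAS mRNA measured by qRT-PCR, normalized to ACTB/GAPDH/POLR2A, bidirectional fit versus DMSO.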

[15] = read-out: Cyclin D2 (CCND2), CCND2 (gene 894); assay: LTEA_HepaRG_CCND2: Life Technologies and Expression Analysis (LTEA) Assay for Cyclin D2 (CCND2) using HepaRG (AID 2283449; active = hit-call score of the fitted dose curve at least 0.9, where 1 is the maximum; inactive = score below 0.9;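 note: CCND2 transcript measured by TaqMan qRT-PCR and normalised to three housekeeping genes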); details: mRNA level, 48 h; actives raise or lower the signal
Procedure, shortened: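 In this HepaRG study, an eight-point concentration series (max 100 uM, 0.5% DMSO) is applied for 48 h. CCND2 mRNA change is derived by qRT-PCR normalised to ACTB, GAPDH and POLR2A.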

[16] = CEETOX_H295R_CORTIC: CeeTox H295R High-throughput Steroidogenesis Assay for Corticosterone (CORTIC) (AID 2283437; active = hit-call score of the fitted dose curve at least 0.9, where 1 is the maximum; inactive = score below 0.9;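 note: corticosterone secreted into medium quantified by mass spectrometry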); details: actives raise or lower the signal
Procedure, shortened: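 Steps: seed H295R, adhere overnight; 10 uM forskolin 48 h; replace with chemical (0.1% DMSO) 48 h; extract medium with MTBE; quantify corticosterone by HPLC-MS/MS; score bidirectionally vs DMSO.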

[17] = CEETOX_H295R_CORTISOL: CeeTox H295R High-throughput Steroidogenesis Assay for Cortisol (AID 2283438; active = hit-call score of the fitted dose curve at least 0.9, where 1 is the maximum; inactive = score below 0.9); details: actives raise or lower the signal
Procedure, shortened: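 Cortisol measured by HPLC-MS/MS after MTBE extraction of medium from H295R cells exposed 48 h to chemical (0.1% DMSO), following 48 h prestimulation with 10 uM forskolin. Viability assessed by MTT in the same wells.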

[18] = CEETOX_H295R_DOC: CeeTox H295R High-throughput Steroidogenesis Assay for DOC (AID 2283439; active = hit-call score of the fitted dose curve at least 0.9, where 1 is the maximum; inactive = score below 0.9); details: actives raise or lower the signal
Procedure, shortened: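 11-Deoxycorticosterone quantified in medium by MTBE extraction and HPLC-MS/MS after 48 h chemical exposure (0.1% DMSO) of forskolin-primed (10 uM, 48 h) H295R cells. Same-well MTT viability; data fitted bidirectionally against DMSO.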

[19] = CEETOX_H295R_ESTRADIOL: CeeTox H295R High-throughput Steroidogenesis Assay for Estradiol (AID 2283440; active = hit-call score of the fitted dose curve at least 0.9, where 1 is the maximum; inactive = score below 0.9;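 note: estradiol secreted into medium quantified by LC-MS/MS after dansyl derivatisation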); details: actives raise or lower the signal
Procedure, shortened: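 Following OECD 456 with minor changes, H295R cells received 10 uM forskolin for 48 h and then test chemical for 48 h. Hormone output was read by HPLC-MS/MS, with cytotoxic concentrations diluted until MTT viability reached ≥70%.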

[20] = CEETOX_H295R_ESTRONE: CeeTox H295R High-throughput Steroidogenesis Assay for Estrone (AID 2283441; active = hit-call score of the fitted dose curve at least 0.9, where 1 is the maximum; inactive = score below 0.9); details: actives raise or lower the signal
Procedure, shortened: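 Estrone secreted into medium quantified by LC-MS/MS after dansyl chloride derivatization, following 48 h chemical exposure (0.1% DMSO final) of forskolin-prestimulated (10 uM, 48 h) H295R cells; gain or loss fitted against DMSO; MTT viability in same wells.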

Measured: AC50

Chain of Retinoic acid receptor RXR-alpha (Homo sapiens) (P19793 whole entry, looked up, the tested form may be a part): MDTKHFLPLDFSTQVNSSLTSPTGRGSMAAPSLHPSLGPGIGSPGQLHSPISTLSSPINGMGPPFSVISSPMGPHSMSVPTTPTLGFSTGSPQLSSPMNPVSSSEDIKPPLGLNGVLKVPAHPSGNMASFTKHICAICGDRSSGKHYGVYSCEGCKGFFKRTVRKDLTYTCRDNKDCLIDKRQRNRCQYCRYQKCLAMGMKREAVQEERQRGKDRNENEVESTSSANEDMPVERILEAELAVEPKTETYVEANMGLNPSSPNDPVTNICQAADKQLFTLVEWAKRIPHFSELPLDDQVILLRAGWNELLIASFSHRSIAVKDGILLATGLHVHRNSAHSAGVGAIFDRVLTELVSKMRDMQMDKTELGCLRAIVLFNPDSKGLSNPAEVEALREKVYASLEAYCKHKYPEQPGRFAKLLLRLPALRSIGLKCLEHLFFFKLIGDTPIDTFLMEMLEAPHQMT
Chain of Peroxisome proliferator-activated receptor gamma (Homo sapiens) (P37231 whole entry, looked up, the tested form may be a part): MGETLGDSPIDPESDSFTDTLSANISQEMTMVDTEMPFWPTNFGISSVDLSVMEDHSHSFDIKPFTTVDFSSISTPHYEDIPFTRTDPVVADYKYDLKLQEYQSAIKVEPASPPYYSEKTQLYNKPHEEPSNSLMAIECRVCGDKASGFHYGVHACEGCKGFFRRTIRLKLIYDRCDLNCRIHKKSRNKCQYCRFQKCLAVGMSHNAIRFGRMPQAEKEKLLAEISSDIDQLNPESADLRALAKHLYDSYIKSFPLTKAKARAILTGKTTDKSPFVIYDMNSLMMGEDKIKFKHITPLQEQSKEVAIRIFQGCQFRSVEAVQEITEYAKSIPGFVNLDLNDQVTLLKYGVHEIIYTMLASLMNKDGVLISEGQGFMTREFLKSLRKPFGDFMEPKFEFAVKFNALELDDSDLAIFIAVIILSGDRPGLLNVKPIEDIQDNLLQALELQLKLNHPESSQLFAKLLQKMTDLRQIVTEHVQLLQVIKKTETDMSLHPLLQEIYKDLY

O=C/C=C/c1ccccc1
inactive: [1] | [2] | [3] | [4]

COP(=O)(OC)O/C(=C\Cl)c1cc(Cl)c(Cl)cc1Cl
inactive: [2] | [3] | [4] | [5] | [6] | [7] | [8]
active: [1] 4.45 µM

COc1cc(OC)nc(NC(=O)NS(=O)(=O)c2ncccc2C(=O)N(C)C)n1
inactive: [1] | [2] | [3] | [4]

Clc1ccc(C2(Cn3cncn3)CC(Br)CO2)c(Cl)c1 (stereo unspecified)
inactive: [1] | [2] | [3] | [4]

COP(=O)(OC)OC
inactive: [1] | [2] | [3] | [4]

CCCCCCCCc1ccc(O)cc1
active: [2] 57.4 µM
inactive: [1] | [2] | [3] | [4] | [9] | [10] | [11] | [12] | [13]

C=CCc1ccc(OC)cc1
inactive: [1] | [2] | [3] | [4]

CC(=O)c1cc(C(C)(C)C)cc2c1CCC2(C)C
active: [1] 74.2 µM | [2] 86.9 µM
inactive: [3] | [4]

CCOC(=O)Nc1cccc(OC(=O)Nc2ccccc2)c1
inactive: [1] | [2] | [3] | [4]

Clc1ccc(COC(Cn2ccnc2)c2ccc(Cl)cc2Cl)cc1 (stereo unspecified)
inactive: [3] | [4]
active: [1] 11.2 µM | [2] 11.6 µM

O=C(O)C(F)(F)C(F)(F)C(F)(F)C(F)(F)C(F)(F)C(F)(F)C(F)(F)C(F)(F)C(F)(F)C(F)(F)F
inactive: [1] | [2] | [3] | [4] | [14] | [15] | [9] | [10] | [12] | [13]
active: [11] 69.1 µM

CCOP(=S)(OCC)SCSP(=S)(OCC)OCC
active: [5] 14.9 µM | [6] 1.73 µM | [18] 1.37 µM | [8] 4.53 µM | [12] 33.1 µM
not listed: [2] | [7]
inactive: all other assays above

O=C(Cc1ccccc1)c1ccccc1
inactive: [1] | [2] | [5] | [16] | [17] | [18]
active: [6] 43.6 µM | [8] 45.9 µM

COP(=S)(OC)Oc1ccc(Sc2ccc(OP(=S)(OC)OC)cc2)cc1
inactive: [1] | [3] | [4]

C=C(C)C#N
inactive: [2]
